Our source for the inhibition values is ChEMBL document CHEMBL3433997, “St. Jude Leishmania screening dataset” (2016).

Holding throughout (type): functional
In assay [1] the target is Solute carrier family 2, facilitated glucose transporter member 1 (Homo sapiens) (UniProt P11166). Put plainly: ST_JUDE_LEISH: Cytotoxicity at 2uM final concentration against transgenic Leishmania Mexicana promastigotes LmGLUT1 that are glucose transport deficient and complemented with the human glucose transporter GLUT1. Activity is measured by DNA content using SYBR green in vitro.
Solute carrier family 2, facilitated glucose transporter member 1 (Homo sapiens), sequence (P11166 whole entry): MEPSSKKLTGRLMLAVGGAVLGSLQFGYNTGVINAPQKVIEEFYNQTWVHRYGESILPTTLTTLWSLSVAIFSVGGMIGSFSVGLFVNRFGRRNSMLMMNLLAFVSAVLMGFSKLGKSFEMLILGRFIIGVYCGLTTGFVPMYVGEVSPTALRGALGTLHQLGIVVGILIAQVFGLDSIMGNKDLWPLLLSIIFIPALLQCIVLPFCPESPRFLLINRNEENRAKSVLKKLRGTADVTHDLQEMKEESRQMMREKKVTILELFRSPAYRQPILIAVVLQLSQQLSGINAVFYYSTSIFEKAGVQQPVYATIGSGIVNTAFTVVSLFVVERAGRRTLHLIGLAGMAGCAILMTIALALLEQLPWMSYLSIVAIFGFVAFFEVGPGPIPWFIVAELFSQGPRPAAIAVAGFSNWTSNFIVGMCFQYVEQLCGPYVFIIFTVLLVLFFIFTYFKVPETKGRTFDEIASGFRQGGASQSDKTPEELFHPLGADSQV

Assay [2] concerns the target Hexose transporter 1 (Plasmodium falciparum) (UniProt O97467). The assay can be described thus: ST_JUDE_LEISH: Cytotoxicity at 2uM final concentration against transgenic Leishmania Mexicana promastigotes LmPfHT that are glucose transport deficient and complemented with the Plasmodium falciparum hexose transporter. Activity is measured by DNA content using SYBR green in vitro.

The target of assay [3] is Glucose transporter (Leishmania mexicana) (UniProt O61059). Put plainly: ST_JUDE_LEISH: Cytotoxicity at 2uM final concentration against transgenic Leishmania Mexicana promastigotes LmGT2 that are glucose transport deficient and complemented with the L. Mexicana glucose transporter 2. Activity is measured by DNA content using SYBR green in vitro.

As usually defined, the inhibition is the relative decrease from the control value, in per cent. As for `CC(=O)Oc1cc(C)ccc1C1CCN(CCCCNC(=O)c2ccc(NC(=O)c3ccc(Cl)cc3)cc2)CC1`, the inhibition in assay [1] turned out to be 1.6%; in assay [2], 1.07%; in assay [3] it was 1.52%.
The like results for `N#Cc1ccc(N(CCOc2ccc(Cl)cc2)Cc2ccccc2C(F)(F)F)cc1C(F)(F)F` were, in that order, -1.04%, -1.88% and -1.54%.
As to `C=CCc1cc(Cc2cnc(N)nc2N)cc(CCC)c1OC`, the inhibition is 15.3% in assay [1], 12.5% in assay [2] and 8.6% in assay [3].
Consider `Cc1nc(-c2nc(NCCc3cnccn3)ncc2-c2ccsc2)sc1C`, for which the inhibition in assay [1] was 0.04%; in assay [2], 0.59%; in assay [3], -2.39%.
As to `CN(C)Cc1ccc(-c2cccc(NC(=O)c3ccc(Cl)cc3)c2)cc1`, the inhibition in assay [1] is -2.32%; in assay [2] it was -0.06%; in assay [3], 0.23%.
The like results for `CCCCCCCC1CC(CC(=O)Nc2ccnc3ccc(OC)cc23)CN1` (stereo unspecified) were, in that order, 1.6%, 0.43% and 0.67%.
The like results for `CCCCCCNC(=N)c1ccc(OCCCCCOc2ccc(C(=N)NCCCCCC)cc2)cc1` were, in that order, 58.5%, 59.4% and 37.2%.
With `Cc1ccc(F)cc1S(=O)(=O)Nc1cccc(CCN2CCC(N3CCCCC3)CC2)c1`, the results for the inhibition in assay [1], in assay [2] and in assay [3] were 3.52%, 6.1% and 0.55%, respectively.
Turning to `CN(c1ncc(-c2cccc(CNCc3ccccc3O)c2)cn1)C1CCCCC1`, the inhibition in assay [1] was -1.25%; in assay [2], -0.2%; in assay [3], 0.12%.
Consider `O=[N+]([O-])c1c(O)nc2c(c1O)CCC2`, for which the inhibition in assay [1] was 4.52%; in assay [2], 4.36%; in assay [3] it was 4.11%.
`COC(=O)c1sc(-c2ccc(Cl)cc2)cc1N(CCCN1CCC(N2CCCCC2)CC1)S(=O)(=O)c1ccc(C)cc1`: the values for the inhibition in assay [1], in assay [2] and in assay [3] were 23.5%, 11.2% and 9.1%, respectively.
The like results for `COc1ccc(NC(=O)CCNc2cc(C)nc(NCCOc3ccccc3)n2)cc1` were, in that order, 2.22%, 2.64% and 1.92%.
In the case of `COc1ccccc1C(C)NCC(=O)Nc1cccc(C(=O)Nc2cccc(C(F)(F)F)c2)c1` (stereo unspecified), the inhibition is 3.9% in assay [1], -0.5% in assay [2] and 4.16% in assay [3].
The like results for `Cc1cccc2c(CON3C(N)=NC(N)=NC3(C)C)cccc12` were, in that order, 0.73%, 1.67% and 1.51%.
In the case of `O=C(NCCCc1ccccc1)c1ccc(O)c(-c2cc(Cl)cc(Cl)c2)c1`, the inhibition is 4.73% in assay [1], 4.32% in assay [2] and 3.61% in assay [3].
Turning to `CCNCc1cccc(-c2ccc3ccnc(N)c3c2)c1`, the results for the inhibition in assay [1], in assay [2] and in assay [3] were 4.49%, 3.12% and 4.03%, respectively.
As for `CCC1CCc2cc(N)cc(-c3nc4c(c(C)nn4CC)c(=O)[nH]3)c2O1` (stereo unspecified), the inhibition in assay [1] is 5.2%; in assay [2] it was 4.15%; in assay [3] it was 3.42%.
In the same order, the values of `COc1ccc(C2CCN(CCN3CCC(NC(=O)c4ccc(-c5cccc(C(F)(F)F)c5C(F)(F)F)cc4)CC3)CC2)c(OC)c1` are 0.36%, 1.29% and -0.58%.
Consider `CN(/N=C/C=C/c1ccc(Cl)cc1)c1nc(NCCc2ccc(O)cc2)nc(N2CCNCC2)n1`, for which the inhibition in assay [1] was -0.76%; in assay [2] it was 0.71%; in assay [3] it was -0.16%.
In the same order, the values of `CCCCCCCN1CCC(CCNc2ccnc3ccc(OC)cc23)CC1` are 0.51%, 2.47% and 0.79%.
The like results for `Cc1ccc(CNc2ccc3ncc(-c4cccc(C(=O)NCCN(C)C)c4)n3n2)c(C)c1` were, in that order, 5.82%, 5.31% and 4.49%.
In the same order, the values of `CCOc1cc(Cc2cnc(N)nc2N)cc(OCC)c1-n1cccc1` are 5.67%, 5.64% and 1.36%.
Turning to `COc1cccc(-c2ccc3c(-c4cccc(NC(C)=O)c4)cnc(N)c3c2)c1`, the inhibition was determined as 5.41% in assay [1], 4.32% in assay [2] and 3.78% in assay [3].
With `CC(C)(C)CCOC(=O)N1CCc2c(cc(O)c(O)c2Cl)C(c2ccc(O)cc2)C1` (stereo unspecified), the results for the inhibition in assay [1], in assay [2] and in assay [3] were -1.94%, 0.65% and 14%, respectively.
The like results for `O=C(NCCCCCN1CCC(c2c[nH]c3ccccc23)CC1)Nc1ccc(Cl)cc1Cl` were, in that order, 2.57%, 2.01% and 2.92%.
In the same order, the values of `CCc1c(C)c(C#N)c2nc3ccccc3n2c1NCc1ccco1` are 4.43%, 4.23% and 2.13%.
In the same order, the values of `O=C(NCCCCN1CCC(c2ccc3c(c2O)CCCC3)CC1)c1ccc(NC(=O)c2ccc(Cl)cc2)cc1` are 1.7%, 2.56% and 0.97%.
Take `N#Cc1ccc(NC(=O)Nc2ccc3c(c2)CCN(C2CCC2)CC3)cc1`: the inhibition in assay [1] is 5.18%; in assay [2], 4.41%; in assay [3] it was 3.26%.
In the same order, the values of `Nc1c2ccccc2nc2cc(C(F)(F)F)ccc12` are 2.83%, 5.91% and 1.3%.
With `C=C1C(C(=O)OCC)=CN(CC)c2cc(O[C@@H]3CCN(C(=O)OC(C)(C)C)C3)ccc21`, the inhibition in assay [1] stood at 6.89%; in assay [2], 5.44%; in assay [3], 6.99%.
Regarding `c1ccc2[nH]c(-c3ccc(-c4ccc(CN5CCN(CCN6CCOCC6)CC5)cc4)s3)nc2c1`, the inhibition in assay [1] is 10.4%; in assay [2] it was 9.34%; in assay [3], 7.67%.
The like results for `CCC(c1ccccc1)c1nn2c(-c3cccs3)nnc2s1` (stereo unspecified) were, in that order, 2.96%, 3.46% and 0.64%.
The like results for `O=c1c2cccnc2sn1-c1ccccc1` were, in that order, 0.94%, 0.87% and 0.72%.
Take `COc1ccccc1NC(=O)Nc1cccc(-c2cccc(-c3nc4cccc(C)c4[nH]3)c2)c1`: the inhibition in assay [1] was -1.43%; in assay [2], 0.52%; in assay [3], -1.31%.
As for `Cc1csc(-c2nc(NCc3cccnc3)ncc2-c2ccsc2)n1`, the figures for the inhibition in assay [1], in assay [2] and in assay [3] were 2.02%, 2.53% and 3.04%, respectively.
In the same order, the values of `CN1CCC(N2CCN(CCOc3cc(NC(=O)/C=C/c4ccccc4Cl)ccc3Br)CC2)CC1` are 0.25%, 2.87% and -1.82%.
In the same order, the values of `Cc1ccccc1N1CCN(c2ncc(C(=O)NC3CC3)cc2Cl)CC1` are 6.45%, 6.74% and 5.71%.
